A number with no mark means an inactive call. Results filed as inconclusive are left out. Entries that show only a call come without a potency. Activity calls are given as the source filed them. Unless noted, calls come from the whole dose curve; as a rule, active = well fitted curve in the direction sought with a large enough effect in the repeat runs; inconclusive = weak or mixed curves; inactive = no such curve, though single readings can be large; an effect the other way counts as inactive or inconclusive.
System: not listed separately
Assay: qHTS assay to identify small molecule antagonists of the androgen receptor (AR) signaling pathway - cell viability counter screen (AID 743033; note: nearly all actives have a fitted effect of over 45% in size)
Settings: AR-bla HEK293 viability, CellTiter-Glo luminescence, 16 h; series mostly up to 58.5 µM

| Structure (SMILES) | Potency |
| --- | --- |
| C[Si](Cl)(c1ccccc1)c1ccccc1 | inactive |
| O=C(Nc1ccc2c(O)c(N=Nc3ccc(N=Nc4ccc(S(=O)(=O)O)cc4)cc3)c(S(=O)(=O)O)cc2c1)c1ccccc1 | inactive |
| S=C([S-])NCCNC(=S)[S-].S=C([S-])NCCNC(=S)[S-].[Mn+2].[Zn+2] | inactive |
| COC(=O)c1ccccc1OC | inactive |
| CCC(=O)C(=O)CC | inactive |
| Cc1ccc(-c2ccccc2)cc1 | inactive |
| OC1CCCc2ccccc21 (centres undefined) | inactive |
| CC(N=C(NC#N)Nc1ccncc1)C(C)(C)C (centres undefined) | inactive |
| OC1CCC(C2CCCCC2)CC1 (centres undefined) | inactive |
| CCN(CCN)c1cccc(C)c1 | inactive |
| CCCNCCC | inactive |
| CNc1ccc([N+](=O)[O-])cc1 | inactive |
| CCC(C)(CCC(C)C)C(=O)[O][Sn]([CH3])([CH3])[O]C(=O)C(C)(CC)CCC(C)C (centres undefined) | inactive |
| Cc1cc(C(C)(C)C)c(O)c(C)c1Cn1c(=O)n(Cc2c(C)cc(C(C)(C)C)c(O)c2C)c(=O)n(Cc2c(C)cc(C(C)(C)C)c(O)c2C)c1=O | inactive |

Biological target: Androgen receptor (Homo sapiens) (UniProt P10275)
Sequence (P10275 whole entry, looked up): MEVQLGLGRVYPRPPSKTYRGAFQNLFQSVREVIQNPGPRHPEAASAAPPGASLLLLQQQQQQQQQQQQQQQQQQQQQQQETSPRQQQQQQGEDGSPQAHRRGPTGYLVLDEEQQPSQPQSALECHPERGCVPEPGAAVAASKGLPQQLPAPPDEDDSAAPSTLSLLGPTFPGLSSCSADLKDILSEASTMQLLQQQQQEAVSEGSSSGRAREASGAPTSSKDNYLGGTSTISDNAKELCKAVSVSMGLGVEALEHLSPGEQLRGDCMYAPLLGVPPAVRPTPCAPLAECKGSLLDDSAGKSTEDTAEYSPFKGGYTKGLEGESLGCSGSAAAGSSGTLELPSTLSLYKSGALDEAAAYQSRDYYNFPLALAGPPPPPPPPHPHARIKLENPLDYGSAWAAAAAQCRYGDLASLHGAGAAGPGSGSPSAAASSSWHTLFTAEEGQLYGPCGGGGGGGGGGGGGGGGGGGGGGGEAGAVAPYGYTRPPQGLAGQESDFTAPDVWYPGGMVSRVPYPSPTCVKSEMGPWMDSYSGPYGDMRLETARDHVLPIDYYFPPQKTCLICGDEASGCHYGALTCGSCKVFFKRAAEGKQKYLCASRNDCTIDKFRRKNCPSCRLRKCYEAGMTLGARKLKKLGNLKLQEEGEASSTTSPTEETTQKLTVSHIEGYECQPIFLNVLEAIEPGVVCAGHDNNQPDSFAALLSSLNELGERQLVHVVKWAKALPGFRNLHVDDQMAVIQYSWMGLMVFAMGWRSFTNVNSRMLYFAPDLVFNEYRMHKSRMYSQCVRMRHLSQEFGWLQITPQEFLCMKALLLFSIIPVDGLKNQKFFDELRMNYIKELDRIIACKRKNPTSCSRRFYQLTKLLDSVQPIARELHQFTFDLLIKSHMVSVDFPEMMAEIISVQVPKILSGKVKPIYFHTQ
Assay: qHTS assay to identify small molecule antagonists of the androgen receptor (AR) signaling pathway (AID 743035; active = well fitted inhibition curve with a large enough effect in the signal ratio in the repeat runs, not every such curve was filed as active; the % refers to the signal ratio)
Settings: HEK293 AR-UAS-bla, R1881-stimulated, beta-lactamase FRET, 16 h; series mostly up to 58.5 µM
How it was run: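 HEK293 cells stably carrying a UAS-driven beta-lactamase reporter (AR-UAS-bla GripTite) were plated for 4 h at 37C, then given compound and the agonist R1881 and incubated 16 h. Reporter activity was read by LiveBLAzer B/G FRET fluorescence after 2 h at room temperature.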

| Structure (SMILES) | Potency |
| --- | --- |
| ClCCl | inactive |
| CN(C)Cc1ccccc1O | inactive |
| CNc1ccc([N+](=O)[O-])cc1 | inactive |

Biological target: Androgen receptor (Homo sapiens) (UniProt P10275)
Assay: qHTS assay to identify small molecule agonists of the androgen receptor (AR) signaling pathway (AID 743036; active = well fitted activation curve with a large enough effect in the signal ratio in the repeat runs, with a control signal flat, not every such curve was filed as active; the % refers to the signal ratio; note: potency is the fitted concentration of half-maximal effect)
Settings: HEK293 AR-UAS-bla GripTite, beta-lactamase FRET ratio, 16 h; series mostly up to 62.4 µM
How it was run: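 Activation was read as beta-lactamase FRET signal from LiveBLAzer B/G substrate, added for 2 h at room temperature. Before that, GeneBLAzer AR-UAS-bla GripTite (HEK293) cells had 16 h compound exposure at 37C.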

| Structure (SMILES) | Potency |
| --- | --- |
| O=S(=O)(O)c1ccc(Nc2nc(Nc3ccc(/C=C/c4ccc(Nc5nc(Nc6ccc(S(=O)(=O)O)cc6)nc(N(CCO)CCO)n5)cc4S(=O)(=O)O)c(S(=O)(=O)O)c3)nc(N(CCO)CCO)n2)cc1 | 33.1 µM (active) |
| ClCCl | inactive |
| CC(C)Cn1cnc2c(N)nc3ccccc3c21 | inactive |
| CN(C)Cc1ccccc1O | inactive |

Biological target: Androgen receptor (Homo sapiens) (UniProt P10275)
Assay: qHTS assay to identify small molecule agonists of the androgen receptor (AR) signaling pathway using the MDA cell line (AID 743040; note: nearly all actives have a fitted effect of over 20% in size)
Settings: MDA-kb2 AR-luc cells, MMTV luciferase, 16 h, stronger effect = higher value; series mostly up to 70.3 µM
How it was run: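 MDA-kb2 breast carcinoma cells stably carrying an MMTV-driven luciferase reporter (AR- and GR-responsive) were seeded and held 5 h at 37C, 0% CO2, then exposed to compounds in DMSO for 16 h. Luminescence was read 30 min after ONE-Glo addition.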

| Structure (SMILES) | outcome |
| --- | --- |
| O=S(=O)(O)c1ccc(Nc2nc(Nc3ccc(/C=C/c4ccc(Nc5nc(Nc6ccc(S(=O)(=O)O)cc6)nc(N(CCO)CCO)n5)cc4S(=O)(=O)O)c(S(=O)(=O)O)c3)nc(N(CCO)CCO)n2)cc1 | inactive |
| ClCCl | inactive |
| CC(C)Cn1cnc2c(N)nc3ccccc3c21 | inactive |
| CN(C)Cc1ccccc1O | inactive |

System: not listed separately
Assay: qHTS assay to identify small molecule antagonists of the androgen receptor (AR) signaling pathway using the MDA cell line - cell viability counter screen (AID 743041; note: nearly all actives have a fitted effect of over 45% in size; note: potency is the fitted concentration of half-maximal effect)
Settings: MDA-kb2 viability, CellTiter-Fluor, 16 h, cells co-treated with R1881 androgen agonist; series mostly up to 70.3 µM
How it was run: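 MDA-kb2 AR-luc human breast carcinoma cells (MMTV-luciferase, AR/GR responsive) were treated with compounds plus R1881 agonist for 16 h at 37 °C. Viability was read as CellTiter-Fluor fluorescence in the same wells as the reporter assay.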

| Structure (SMILES) | Potency | viability change, negative = cytotoxic |
| --- | --- | --- |
| C[C@H]1NCc2cc(-c3ccc4c(=O)c(C(=O)O)cn(C5CC5)c4c3OC(F)F)ccc21 | inactive | – |
| Cl[Si](Cl)(c1ccccc1)c1ccccc1 | inactive | – |
| CC(C)CCCCCOC(=O)CCS | inactive | – |
| COCCOc1cc2cc(C(=O)NC3CCN(C(C)C)CC3)n(CC(=O)Nc3ccc(Cl)cn3)c2cn1 | inactive | – |
| Nc1nc(-c2ccccc2)cs1 | inactive | – |
| CCCCCCCCCCCC(=O)OCC(C)OC(=O)CCCCC(=O)O (centres undefined) | inactive | – |
| Cc1cc(C(C)(C)C)cc(C)c1CC1=NCCN1 | inactive | – |
| CCC(COC(=O)CCS)(COC(=O)CCS)COC(=O)CCS | inactive | – |
| COc1cccc(OC)c1C(=O)O | inactive | – |
| CCOC(=O)NNc1ccc(N(CC)CC(C)O)nn1 (centres undefined) | inactive | – |
| C1CCC(SSC2CCCCC2)CC1 | inactive | – |
| CC(C)(C)CC(C)(C)c1ccc(Nc2ccc(C(C)(C)CC(C)(C)C)cc2)cc1 | – | -4.37% [at 8.47 µM] |
| C=CCCC(=O)/C=C/C1C(C)=CCCC1(C)C (centres undefined) | inactive | – |
| Cc1c(F)c(N2CCNC(C)C2)cc2c1c(=O)c(C(=O)O)cn2C1CC1 (centres undefined) | inactive | – |
| ClCCl | inactive | – |
| COc1ccc(-c2coc3cc(O)ccc3c2=O)cc1 | inactive | – |
| CC(C)Cn1cnc2c(N)nc3ccccc3c21 | inactive | – |

| Structure (SMILES) | Potency | viability change, negative = cytotoxic |
| --- | --- | --- |
| CN(C)Cc1ccccc1O | inactive | – |
| c1ccc(SSc2ccccc2)cc1 | inactive | – |
| Cc1nc2n(c(=O)c1CCN1CCC(c3noc4cc(F)ccc34)CC1)CCCC2 | inactive | – |
| Nc1ccc(Oc2ccc(Cl)cc2)cc1 | inactive | – |
| C[Si](Cl)(c1ccccc1)c1ccccc1 | inactive | – |
| O=C(Nc1ccc2c(O)c(N=Nc3ccc(N=Nc4ccc(S(=O)(=O)O)cc4)cc3)c(S(=O)(=O)O)cc2c1)c1ccccc1 | 24.3 µM (active) | – |
| S=C([S-])NCCNC(=S)[S-].S=C([S-])NCCNC(=S)[S-].[Mn+2].[Zn+2] | inactive | – |
| COC(=O)c1ccccc1OC | inactive | – |
| CCC(=O)C(=O)CC | inactive | – |
| Cc1ccc(-c2ccccc2)cc1 | inactive | – |
| OC1CCCc2ccccc21 (centres undefined) | inactive | – |
| CC(N=C(NC#N)Nc1ccncc1)C(C)(C)C (centres undefined) | inactive | – |
| OC1CCC(C2CCCCC2)CC1 (centres undefined) | inactive | – |
| CCN(CCN)c1cccc(C)c1 | inactive | – |
| CCCNCCC | inactive | – |
| CCC(C)(CCC(C)C)C(=O)[O][Sn]([CH3])([CH3])[O]C(=O)C(C)(CC)CCC(C)C (centres undefined) | inactive | – |
| Cc1cc(C(C)(C)C)c(O)c(C)c1Cn1c(=O)n(Cc2c(C)cc(C(C)(C)C)c(O)c2C)c(=O)n(Cc2c(C)cc(C(C)(C)C)c(O)c2C)c1=O | inactive | – |

Biological target: Androgen receptor (Homo sapiens) (UniProt P10275)
Assay: qHTS assay to identify small molecule antagonists of the androgen receptor (AR) signaling pathway using the MDA cell line (AID 743042; note: nearly all actives have a fitted effect of over 55% in size)
Settings: MDA-kb2 AR-luc, MMTV luciferase, R1881 antagonist, 16 h; series mostly up to 70.3 µM
How it was run: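 MDA-kb2 cells (human breast carcinoma, stably carrying an MMTV-luciferase reporter responsive to AR and GR) were plated at 3,000 cells/well and preincubated 5 hr at 37C, then given compound plus R1881 agonist for 16 h. ONE-Glo luminescence was read.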

| Structure (SMILES) | Potency |
| --- | --- |
| O=S(=O)(O)c1ccc(Nc2nc(Nc3ccc(/C=C/c4ccc(Nc5nc(Nc6ccc(S(=O)(=O)O)cc6)nc(N(CCO)CCO)n5)cc4S(=O)(=O)O)c(S(=O)(=O)O)c3)nc(N(CCO)CCO)n2)cc1 | inactive |
| ClCCl | inactive |
| CC(C)Cn1cnc2c(N)nc3ccccc3c21 | inactive |
| CN(C)Cc1ccccc1O | inactive |
| CNc1ccc([N+](=O)[O-])cc1 | inactive |

From PubChem BioAssay (Tox21)
